Screens deposited in PubChem by National Center for Advancing Translational Sciences (NCATS).
Six1-Eya2 inh – qHTS Assay for Inhibitors of the Six1/Eya2 Interaction. AlphaScreen GST-Six1/His-Eya2 binding, biochemical; stronger effect = lower value. activity change, % (test concentration not listed). actives 0.56% (n = 360,000); in the data active = activity change below about -65%; inconclusive = mostly about -30% to -63%
Target sequence (O00167 whole entry, looked up): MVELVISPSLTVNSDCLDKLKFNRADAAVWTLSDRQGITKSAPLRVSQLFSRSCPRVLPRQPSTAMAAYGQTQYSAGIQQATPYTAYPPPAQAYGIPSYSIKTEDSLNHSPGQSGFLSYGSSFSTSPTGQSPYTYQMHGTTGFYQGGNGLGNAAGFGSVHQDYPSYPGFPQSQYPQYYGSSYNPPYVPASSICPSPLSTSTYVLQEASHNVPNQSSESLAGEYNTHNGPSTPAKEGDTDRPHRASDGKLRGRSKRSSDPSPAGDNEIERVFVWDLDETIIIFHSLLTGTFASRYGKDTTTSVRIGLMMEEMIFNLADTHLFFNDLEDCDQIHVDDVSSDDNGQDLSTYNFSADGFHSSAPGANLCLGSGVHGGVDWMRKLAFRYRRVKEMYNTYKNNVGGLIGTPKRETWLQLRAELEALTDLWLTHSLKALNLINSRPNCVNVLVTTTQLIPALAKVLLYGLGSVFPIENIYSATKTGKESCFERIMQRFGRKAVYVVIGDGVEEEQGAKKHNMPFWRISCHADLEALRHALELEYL
Target sequence (Q15475 whole entry, looked up): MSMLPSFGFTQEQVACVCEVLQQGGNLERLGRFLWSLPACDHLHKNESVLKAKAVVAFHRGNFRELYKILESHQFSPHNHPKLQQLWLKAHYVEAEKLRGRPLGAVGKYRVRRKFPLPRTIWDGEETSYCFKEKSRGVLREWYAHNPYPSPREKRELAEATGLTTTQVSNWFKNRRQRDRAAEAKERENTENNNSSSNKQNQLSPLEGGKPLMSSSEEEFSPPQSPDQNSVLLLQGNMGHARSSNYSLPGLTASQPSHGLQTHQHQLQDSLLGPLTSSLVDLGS
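AlphaScreen luminescence read after one hour at 37 °C in darkness. Pin-transferred compounds met GST-Six1 and His-Eya2 protein (5X stock 250 nM/500 nM) plus glutathione donor and Ni-chelate acceptor beads (5X, 50 ug/mL).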
RGS4 inhibitor – Inhibitors of Regulator of G Protein Signaling (RGS) 4: qHTS; actives 0.039% (n = 390,000); Regulator of G-protein signaling 4 (Homo sapiens), P49798; Transcreener GDP fluorescence polarization, RGS4-accelerated GTP hydrolysis; Potency, µM (doses to about 114 µM), usual class: inhibitors; AID 504845, 2011; also: nearly all actives have a fitted effect of over 75% in size
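MLSMR compounds (23 nl, pin-transferred) preincubated 10 min at room temperature with a 500nM (2x) first reagent, then RGS4 at 900nM (2x) plus Transcreener GDP mix added; fluorescence polarization (620/688 nm) read before and after 90 min at 30 °C.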
CtBP-E1A blk – qHTS Assay for Inhibitors of the CtBP/E1A Interaction | activity change, % (test concentration not listed) | AlphaScreen GST-E1A/His-CtBP binding, 1536-well; stronger effect = lower value | CtBP / adenovirus E1A interaction (AlphaScreen) | AID 651724, 2012 | actives 0.49% (n = 340,000); in the data active = activity change below about -65%; inconclusive = mostly about -30% to -63%
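GST-E1A and His-tagged CtBP (125 nM each as 5X stock) were preincubated with pin-transferred compound for 2 h at 37 °C in the dark, then glutathione donor and nickel acceptor beads were added for 1 h before AlphaScreen reading.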
GRP78 ERSR act – qHTS for Inducers of the Endoplasmic Reticulum Stress Response (ERSR) in Human Glioma: qHTS; U87-MG GRP78 promoter luciferase reporter, 16 h; Potency, µM, most hits filed as activators; actives 0.02% (n = 420,000); also: series mostly up to about 76 µM; nearly all actives have a fitted effect of over 35% in size
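Stably transfected U87-MG glioma cells carrying a GRP78-based luciferase sensor; 16 h compound incubation. Luminescence end-point read 10 min after Bright-Glo addition at room temperature.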
pAkt inh – HTS Assay for Inhibitors of Akt Phophorylation: Primary Screen; Neuro2A IGF-stimulated pAkt S473 HTRF, 20 min; stronger effect = lower value; activity change, % for hits at 50 µM; actives 0.32% (n = 360,000); AID 651550, 2012; in the data active = activity change below about -80%; inconclusive = mostly about -51% to -80%
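Neuro2A cells in DMEM with 0.5% FBS, overnight at 37 deg C, given compound at single 50 µM final, then IGF (6 nM final) for 20 min at 37 deg C. Lysed; phospho-Akt Ser473 by HTRF after 24 h, 665/615 ratio.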
Hits are given with their value; . = inactive; ? = inconclusive; / = no result given; ! = a repeat was not active; [ ] = dose if it differs, or a comment. Compounds with a hit are over-represented: about 0.88% of the library has one in this group of screens. Unless noted, calls follow the shape of the dose curve; as a rule, active = well fitted curve in the direction sought with a large enough effect; inconclusive = small, poorly fitted or top-dose-only effect, or another doubt; inactive = no such curve, though single readings can be large; an effect the other way counts as inactive or inconclusive.

SMILES	Six1-Eya2 inh	RGS4 inhibitor	CtBP-E1A blk	GRP78 ERSR act	pAkt inh
NC(N)=Nc1ccc2[nH]c3c(c2c1)C[C@@]1(O)[C@H]2Cc4ccc(O)c5c4[C@@]1(CCN2CC1CC1)[C@H]3O5	.	24µM	.	.	.
CC[C@H](OC(C)=O)C(C[C@H](C)NC)(c1ccccc1)c1ccccc1	/	/	/	.	/
Cc1ccc(-n2c(O)c(C=NCCN3CCOCC3)c(=O)[nH]c2=O)cc1	.	.	.	.	-128%
Nc1c2c(nc3ccccc13)CCN(Cc1ccccc1)C2	.	.	/	.	.
N.N.N.N.N.N.N.N.N.N.N.N.N.N.O.O.[Ru+4].[Ru+5].[Ru+5]	/	19µM	/	.	/
O=C(N/N=C/c1c(O)n(Cc2ccccc2)c(=O)[nH]c1=O)c1ccccc1O	-89	.	.	.	.
CCOC(=O)Nc1ccc(NCc2ccc(F)cc2)nc1N	.	8.4µM	?	.	.
CN1CC[C@@]2(C)c3cc(O)ccc3N(C)C12 (stereo partly specified)	/	21µM	/	.	/
CCCOC(=O)c1c(N)n(Cc2cccs2)c2nc3ccccc3nc12	.	.	.	.	-115%
O=C(N/N=C/c1c(O)n(Cc2ccc(F)cc2)c(=O)[nH]c1=O)c1ccccc1O	-88	.	?	.	.
NC(=O)CI	/	19µM	/	.	/
CN(N=O)c1ccc(O)c(O)c1	/	6µM	/	.	/
CC(=NNC(=S)N1CC2CCC(CC2)C1)c1nccs1	-89	.	-97	.	.
CCC(=O)O[C@@](Cc1ccccc1)(c1ccccc1)[C@H](C)CN(C)C	/	/	/	.	/
S=C(S)N1CCCC1	.	5.3µM!	.	.	.
CCN(CC)c1ccc(N=Cc2c(O)n(Cc3ccccc3)c(=O)[nH]c2=O)cc1	-72!	.	.	.	.
CC1(O)CCC2C3CCC4=CC(=O)CCC4(C)C3(F)C(O)CC21C (stereo unspecified)	/	/	/	.	/
Cc1ccc2c(c1)[C@]13CCCC[C@@H]1[C@@H](C2)N(C)CC3	/	/	/	.	/
Nc1c(C(=O)NCc2ccco2)c2nc3ccccc3nc2n1Cc1ccccc1	.	.	/	.	.
Oc1ccc2c3c1O[C@H]1c4[nH]c5c(c4C[C@@]4(O)[C@@H](C2)N(CC2CC2)CC[C@]314)C[C@]1(O)[C@H]2Cc3ccc(O)c4c3[C@@]1(CCN2CC1CC1)[C@@H]5O4	/	/	/	.	/
c1ccc(CCN2CCCCC2)cc1	/	/	/	.	/
COCCOC(=O)c1c(N)n(Cc2ccccc2)c2nc3ccccc3nc12	.	.[11.4 µM]	.	.	.
CN(C)[C@@H]1C(=O)C(C(N)=O)=C(O)[C@@]2(O)C(=O)C3=C(O)c4c(O)cccc4[C@@](C)(O)[C@H]3[C@H](O)[C@@H]12	?	?	-67!	.	.
CCC1C(=O)OCC1Cc1cncn1C (stereo unspecified)	/	27µM!	/	.	/
C=C1C(=O)O[C@@H]2C[C@@H](C)[C@@H]3C=CC(=O)[C@@]3(C)[C@@H](O)[C@H]12	.	21µM	.	.	.
SMILES	Six1-Eya2 inh	RGS4 inhibitor	CtBP-E1A blk	GRP78 ERSR act	pAkt inh
Cc1cc(/C=C/c2cccc3sc(C)[n+](CCCCI)c23)ccc1N(CCCl)CCCl	/	/	/	.	/
CC1(C)CC/C(=C\c2ccc(Cl)cc2)C1(O)Cn1cncn1 (stereo unspecified)	/	/	/	.	/
CN1C(=O)/C(=C/c2cccn2-c2ccc3ccccc3c2)C(=O)NC1=S	-79	?	.	.	.
CN1CCc2nc3ccc(F)cc3c(C(N)=O)c2C1	.	.	.	.	-99%
NC(Cc1cc(O)c(O)cc1O)C(=O)O (stereo unspecified)	/	3µM	/	.	/
CCCCC/C=C\C/C=C\C/C=C\C/C=C\CCCC(=O)NCCCl	/	/	/	.	/
N[C@@H](Cn1ccc(=O)n(Cc2ccc(C(=O)O)cc2)c1=O)C(=O)O	/	8.4µM	/	.	/
O=C(C1CC(=O)N(C2CCCCC2)C1)N1CCC2(CC1)OCCO2 (stereo unspecified)	.	.	.	.	-110%
C=CCC1(O)CCC2C3CCC4=CC(=O)CCC4=C3C=CC21C (stereo unspecified)	/	/	/	.	/
CC[C@H]1C(=O)OC[C@H]1Cc1cncn1C	/	/	/	.	/
Nc1c(C(=O)NCc2ccco2)c2nc3ccccc3nc2n1CCN1CCOCC1	?	.	-73	.	.
O=C(N/N=C/c1c(O)n(CCc2ccccc2)c(=O)[nH]c1=O)c1ccccc1O	?	.	/	.	.
COc1ccc(Cn2c(O)c(/C=N/NC(=O)c3ccccc3)c(=O)[nH]c2=O)cc1	?	?	-85	.	.
C=C(C)[C@@H]1CC[C@]2(C(=O)O)CC[C@]3(C)[C@H](CCC4[C@@]5(C)CC[C@H](O)C(C)(C)[C@@H]5CC[C@]43C)[C@@H]12 (stereo partly specified)	/	.	/	.	/
COc1cc(=O)n2c(c1C(=O)N(C)Cc1nonc1C)CCN(C(=O)C1C(C)(C)C1(C)C)CC2	/	/	/	.	/
O=c1[nH]c(=O)n(-c2cccc(Cl)c2)c(O)c1C=NCCCN1CCOCC1	.	.	.	.	.
CN1CCCCC1c1cccnc1 (stereo unspecified)	/	38µM	/	.	/
NCCc1cc(O)c(O)cc1O	?	?	.	.	.
CCCCCc1cc(O)c2c(c1)OC(C)(C)c1ccc(C)cc1-2	/	/	/	.	/
CCN(CC)c1ccc(N=Cc2c(O)n(-c3ccccc3)c(=O)[nH]c2=O)cc1	.	.	/	.	.
CN(C)C1C(=O)C(C(N)=O)=C(O)[C@@]2(O)C(=O)C3=C(O)c4c(O)cccc4[C@](C)(O)C3C(O)C12 (stereo partly specified)	/	/	/	.	/
COc1cc(CC(C)N)c(OC)cc1C (stereo unspecified)	/	/	/	.	/
C[C@@H]1O[C@@H](O[C@H]2CC[C@@H](O[C@H]3[C@H](O)C[C@H](c4ccc5c(c4O)C(=O)C4=C(C5=O)[C@@]5(O)C(=O)C[C@](C)(O[C@H]6CC[C@H](O[C@H]7C=CC(=O)[C@H](C)O7)[C@H](C)O6)C[C@@]5(O)C=C4)O[C@@H]3C)O[C@H]2C)C=CC1=O	/	/	/	.	/
COc1ccc(Cn2c(O)c(/C=N/NC(=O)c3ccccc3O)c(=O)[nH]c2=O)cc1	-87	.	-72	?	.
N/C(=N\N=C\c1ccc(O)cc1O)N[N+](=O)[O-]	-74	.	-83	.	.
Cc1c(N)nc([C@@H](CC(N)=O)NC[C@H](N)C(N)=O)nc1C(=O)N[C@H](C(=O)N[C@H](C)[C@H](O)[C@H](C)C(=O)N[C@@H](C(=O)NCCc1nc(-c2nc(C(=O)NCCC[S+](C)C)cs2)cs1)[C@H](C)O)[C@H](O[C@@H]1O[C@@H](CO)[C@@H](O)[C@H](O)[C@@H]1O[C@H]1O[C@H](CO)[C@H](O)[C@H](OC(N)=O)[C@@H]1O)c1cnc[nH]1	/	/	/	.	/
